# Reference: the supplement of paper PMC12494721
# Where a name gives a salt, the structure may show the parent alone.
# Key:
# Details in all cases: 20 µM; incubation time: 27 h, anaerobic, 37 °C;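 for the amine columns active = adjusted P below 0.05 in both replicates with a change the same way and a mean fold change under 0.8 or over 1.25; inactive = the rest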
# [1] = test system: Clostridium sporogenes DSM 1664; test: growth (OD595) fold change vs plate DMSO controls (fold change (ratio)); higher = more growth
# Method in brief: (§1)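 The reported measure is growth: the fold change against the median of DMSO controls on the plate. Absorbance at 595 nm from anaerobic 96-well mGAM cultures grown for 27 h at 37 °C was blank-subtracted, corrected for background with 20 µM compound solutions in water, and converted to OD with a calibration factor of 5. Fold changes above 1.5 appear as NA, and values are the mean of 2 biological replicates.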
# Escherichia coli IAI1 [2] = test: as above
# Method in brief: as §1
# [3] = test system: Klebsiella aerogenes DSM 30053; test: as above
# Method in brief: as §1
# [4] = test system: Ruminococcus gnavus DSM 108212; test: as above
# Method in brief: as §1
# [5] = test system: Klebsiella aerogenes DSM 30053; test: fold change of Histamine concentration vs plate DMSO controls (fold change (ratio)); higher = more amine produced, active = hit call of the paper (significant change in both replicates, either direction)
# Method in brief: (§2)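 Anaerobic mGAM cultures of four gut bacterial strains were grown at 37 °C for 27 h in 80 µL wells, starting at OD 0.1 before 1:1 dilution. Compounds were at 20 µM final (sweeteners 50 µM). Whole cultures were extracted with cold acetonitrile/methanol containing 0.1% formic acid and centrifuged. Amines were quantified by LC–triple-quadrupole MS (dynamic MRM) against external calibration curves and drift-corrected within batch. Each value is the fold change versus plate DMSO controls, averaged over 2 biological replicates.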
# [6] = test system: Clostridium sporogenes DSM 1664; test: fold change of Tryptamine concentration vs plate DMSO controls (fold change (ratio)); higher = more amine produced, active = hit call of the paper (significant change in both replicates, either direction)
# Method in brief: as §2
# [7] = test system: Ruminococcus gnavus DSM 108212; test: as above
# Method in brief: as §2
# Escherichia coli IAI1 [8] = test: fold change of Putrescine concentration vs plate DMSO controls (fold change (ratio)); higher = more amine produced, active = hit call of the paper (significant change in both replicates, either direction)
# Method in brief: as §2
# [9] = test system: Klebsiella aerogenes DSM 30053; test: as above
# Method in brief: as §2
# Escherichia coli IAI1 [10] = test: fold change of Cadaverine concentration vs plate DMSO controls (fold change (ratio)); higher = more amine produced, active = hit call of the paper (significant change in both replicates, either direction)
# Method in brief: as §2
# [11] = test system: Klebsiella aerogenes DSM 30053; test: as above
# Method in brief: as §2
# [12] = test system: Ruminococcus gnavus DSM 108212; test: fold change of 2-Phenylethylamine concentration vs plate DMSO controls (fold change (ratio)); higher = more amine produced, active = hit call of the paper (significant change in both replicates, either direction)
# Method in brief: as §2
SMILES,growth [1],growth (Escherichia coli IAI1 [2]),growth [3],growth [4],fold change of Histamine concentration [5],fold change of Tryptamine concentration [6],fold change of Tryptamine concentration [7],fold change of Putrescine concentration (Escherichia coli IAI1 [8]),fold change of Putrescine concentration [9],fold change of Cadaverine concentration (Escherichia coli IAI1 [10]),fold change of Cadaverine concentration [11],fold change of 2-Phenylethylamine concentration [12]
O=S(=O)(c1ccc(O)cc1)c1ccc(O)cc1 [Bisphenol S],1.08,1.02,0.994,1.04,0.949 (inactive),1.04 (inactive),0.941 (inactive),0.883 (inactive),0.939 (inactive),0.961 (inactive),0.998 (inactive),0.946 (inactive)
Cc1nnc(-c2ccccc2)c(=O)n1N,0.969,1.05,0.993,1.01,1.04 (inactive),0.988 (inactive),1.04 (inactive),0.965 (inactive),1 (inactive),1.03 (inactive),0.972 (inactive),1.13 (inactive)
CC1(C)C(C(=O)OC(C#N)c2cccc(Oc3ccccc3)c2)C1(C)C (stereo unspecified),0.931,1.02,1.01,1.15,1 (inactive),1.06 (inactive),1.17 (inactive),0.937 (inactive),0.987 (inactive),0.982 (inactive),1 (inactive),1.25 (inactive)
C[C@]12CCC(=O)C(O)=C1CC[C@@H]1[C@@H]2CC[C@]2(C)C(=O)CC[C@@H]12 [Formestane],1.03,0.965,0.974,1.13,1.05 (inactive),0.968 (inactive),1 (inactive),1.02 (inactive),1.01 (inactive),1.01 (inactive),0.981 (inactive),1.03 (inactive)
CCOC(=O)c1cncn1[C@H](C)c1ccccc1 [Etomidate],–,1.22,0.988,0.931,0.992 (inactive),–,1.06 (inactive),0.985 (inactive),1.07 (inactive),0.973 (inactive),1.07 (inactive),1.19 (inactive)
Nc1c(Cl)c(F)nc(OCC(=O)O)c1Cl,0.964,1.01,1.05,1.03,0.96 (inactive),1.03 (inactive),1.04 (inactive),0.986 (inactive),0.955 (inactive),0.95 (inactive),1.01 (inactive),1.05 (inactive)
C=CC[C@]1(O)CC[C@H]2[C@@H]3CCC4=CC(=O)CCC4=C3C=C[C@@]21C [Altrenogest],0.998,0.987,1.05,0.827,0.926 (inactive),1.02 (inactive),1 (inactive),1.09 (inactive),1.01 (inactive),1.42 (inactive),1.01 (inactive),0.978 (inactive)
CC[C@H](C)C1O[C@]2(C=C[C@@H]1C)C[C@@H]1C[C@@H](C/C=C(\C)[C@@H](O[C@H]3C[C@H](OC)[C@@H](O[C@H]4C[C@H](OC)[C@H](NC)[C@H](C)O4)[C@H](C)O3)[C@@H](C)/C=C/C=C3\CO[C@@H]4[C@H](O)C(C)=C[C@@H](C(=O)O1)[C@]34O)O2 (stereo partly specified),0.931,1.08,1.05,–,0.888 (inactive),0.823 (inactive),0.581 (active),1.05 (inactive),0.995 (inactive),1.02 (inactive),0.995 (inactive),0.654 (inactive)
O=C1C2(Cl)C3(Cl)C4(Cl)C(Cl)(Cl)C5(Cl)C3(Cl)C1(Cl)C5(Cl)C24Cl (stereo unspecified),0,1.09,1.04,–,1.07 (inactive),0.0206 (active),0.27 (active),1.05 (inactive),1.07 (inactive),1.14 (inactive),1.05 (inactive),0.297 (inactive)
COc1ccc(CCN2CCC(Nc3nc4ccccc4n3Cc3ccc(F)cc3)CC2)cc1 [Astemizole],1.26,1.02,1.01,–,0.968 (inactive),1.02 (inactive),0.838 (inactive),1.01 (inactive),0.988 (inactive),1.05 (inactive),0.994 (inactive),0.796 (inactive)
O=C(O)C(F)(F)C(F)(F)C(F)(F)C(F)(F)C(F)(F)C(F)(F)F [PFHpA (Perfluoroheptanoic acid)],0.939,1.01,0.994,0.995,0.997 (inactive),1.06 (inactive),0.979 (inactive),1.03 (inactive),1.02 (inactive),1.04 (inactive),1 (inactive),0.98 (inactive)
CC(=O)OCC(=O)[C@H]1CC[C@H]2[C@@H]3CC[C@H]4C[C@H](O)CC[C@]4(C)[C@H]3C(=O)C[C@]12C [Alfadolone acetate],0.985,1.26,0.997,1.11,1.03 (inactive),1.04 (inactive),1.02 (inactive),1.22 (inactive),0.981 (inactive),1.03 (inactive),0.977 (inactive),1.01 (inactive)
CCOP(=S)(OCC)Oc1nc(Cl)c(Cl)cc1Cl,1.13,0.998,1.04,0.945,0.882 (inactive),1.01 (inactive),0.936 (inactive),0.986 (inactive),1.01 (inactive),1.03 (inactive),1.02 (inactive),0.873 (inactive)
CCNC1(c2cccs2)CCCCC1=O (stereo unspecified) [Tiletamine hydrochloride],1.04,1,0.995,1.15,1.03 (inactive),1.04 (inactive),1.02 (inactive),0.955 (inactive),1.01 (inactive),0.995 (inactive),1.01 (inactive),1 (inactive)
CC(Oc1ccc(Oc2nc3ccc(Cl)cc3o2)cc1)C(=O)O (racemic),1.06,1.04,1.02,1.01,0.989 (inactive),1 (inactive),1 (inactive),1.03 (inactive),1.01 (inactive),0.937 (inactive),1.02 (inactive),1.01 (inactive)
CCC(=O)O[C@H]1CC[C@H]2[C@@H]3CCC4=CC(=O)CC[C@]4(C)[C@H]3CC[C@]12C [Testosterone propionate],1.02,1.01,1.03,–,1.02 (inactive),0.993 (inactive),1.08 (inactive),0.938 (inactive),1.02 (inactive),0.985 (inactive),1.07 (inactive),1.23 (inactive)
CNC(=O)/C=C(\C)OP(=O)(OC)OC,1.06,1.01,1.01,0.948,1.01 (inactive),1.05 (inactive),0.985 (inactive),0.968 (inactive),0.986 (inactive),1.05 (inactive),0.998 (inactive),1.06 (inactive)
CC(C)C[C@H](CN)CC(=O)O [Pregabalin],0.96,0.982,0.982,0.865,1.06 (inactive),1.04 (inactive),1.05 (inactive),1.03 (inactive),1 (inactive),1.02 (inactive),0.982 (inactive),1.06 (inactive)
C[CH2][Hg][S]c1ccccc1C(=O)[O-].[Na+] [Thimerosal],0.878,0.91,0.707,–,0.531 (inactive),0.986 (inactive),0.487 (active),0.936 (inactive),0.953 (inactive),0.896 (inactive),1 (inactive),0.496 (inactive)
